A short description of test [1]: qHTS assay to identify small molecule agonists of the sonic hedgehog signaling (Shh) pathway (AID 1259368; calls by dose curve; further: series mostly up to about 92 µM; nearly all actives have a fitted effect of over 15% in size). The gist of the method: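 NIH/3T3-derived 3T3Gli1-Luc cells carrying a stably integrated Gli1 response element–firefly luciferase reporter were plated, left 4 hr at 37 C, then given compounds in DMSO for 24 hr. Luminescence was read 30 min after adding luciferase reagent.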

The nature of test [2]: qHTS assay to identify small molecule antagonists of the sonic hedgehog signaling (Shh) pathway (AID 1259369; calls by dose curve; further: nearly all actives have a fitted effect of over 45% in size). The gist of the method:
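NIH/3T3-derived 3T3Gli1-Luc cells with stably integrated Gli1-Luc reporter were preincubated 4hr at 37 C, then given compounds in DMSO plus Shh conditioned medium and incubated 24hr. Firefly luciferase luminescence read after 30min reagent at room temperature.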
Background: In qHTS, concentration-response curves come from the screen itself.

Test [3] deals with Estrogen receptor beta (Homo sapiens) (UniProt Q92731). Briefly: qHTS assay to identify small molecule agonists of the estrogen receptor beta (ER-beta) signaling pathway (AID 1259377; active means well fitted activation curve with a large enough effect in the signal ratio in the repeat runs, not every such curve was filed as active; the % refers to the signal ratio). Summed up:
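HEK293T ER-beta-UAS-bla; 2% charcoal-stripped FBS; cells pre-incubated 6 hr, compound 16 hr, 37C/5% CO2; LiveBLAzer B/G FRET substrate 2 h RT; fluorescence intensity read.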

A short description of test [4]: qHTS assay to identify small molecule agonists of the androgen receptor (AR) signaling pathway in the presence of an antagonist - cell viability counter screen (AID 1259379). Further: nearly all actives have a fitted effect of over 25% in size. Further: potency means the concentration at half of the fitted maximal effect. The gist of the method: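 MDA-kb2 human breast carcinoma cells (stable MMTV-luciferase, AR/GR responsive) were seeded 3,000 cells/well, pre-incubated 5 hr at 37C without CO2, then given 3.0uM nilutamide and compounds at 15 concentrations for 16 hr. Viability was read by CellTiter-Fluor fluorescence.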

The nature of test [5]: qHTS assay to identify small molecule agonists of the estrogen receptor beta (ER-beta) signaling pathway - cell viability counter screen (AID 1259380). Further: nearly all actives have a fitted effect of over 30% in size. The gist of the method: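 ER-beta-UAS-bla HEK293T cells in medium with 2% charcoal-stripped FBS were preincubated 6 hr at 37C, dosed with compound in DMSO for 16 hr, then after the bla read, CellTiter-Glo was added for 30 min at room temperature; luminescence recorded.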

Test [6] is described as follows: qHTS assay to identify small molecule antagonists of the estrogen receptor beta (ER-beta) signaling pathway - cell viability counter screen (AID 1259382).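 Further: HEK293T cells carrying ER-beta-UAS-bla reporter stimulated with estradiol; series mostly up to about 92 µM; nearly all actives have a fitted effect of over 55% in size.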 Summed up: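 ER-beta-UAS-bla HEK293T cells (2,000/well, 2% charcoal-stripped FBS) were pre-incubated 6 hr at 37C, then given compound plus 1nM final 17-beta-estradiol for 16 hr. Viability was read in the same wells by CellTiter-Glo luminescence after 30 min at room temperature.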

Test [7] in a line: qHTS assay to identify small molecule agonists or antagonists of the thyroid stimulating hormone receptor (TSHR) signaling pathway - wild type cell line counter screen (AID 1259384; calls by dose curve). The gist of the method:
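Counter screen in untransfected Hek293: compounds (15-point titration, triplicate) plus phosphodiesterase inhibitor Ro20-1724 added after 18 h plating; 30 min RT. Intracellular cAMP via competitive d2/cryptate immunoassay, 1 h incubation.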

For test [8], the target named is Thyrotropin receptor (Homo sapiens) (UniProt P16473). Briefly: qHTS assay to identify small molecule antagonists of the thyroid stimulating hormone receptor (TSHR) signaling pathway (AID 1259385; calls by dose curve; further: nearly all actives have a fitted effect of over 20% in size). The gist of the method:
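Antagonist mode: compound-treated TSHR-expressing HEK293 cells were stimulated with 1.5 ng/mL TSH (final) in presence of Ro20-1724 for 30 min at RT. HTRF cAMP detection after 1 h; each compound tested at 15 concentrations, triplicate.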

Test [9] can be described thus: qHTS assay to identify small molecule agonists of the estrogen receptor alpha (ER-alpha) signaling pathway in the presence of an antagonist - cell viability counter screen (AID 1259386).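 Further: cells exposed to compounds for 22 h at 37 °C before the viability read; nearly all actives have a fitted effect of over 30% in size.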 Further: potency means the concentration at half of the fitted maximal effect. The gist of the method:
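VM7Luc4E2 cells (endogenous full-length ER-alpha, 4×ERE-luciferase) were held 5 days in phenol red-free medium with 10% charcoal-stripped FBS, plated, then given 10.0nM ICI-182,780 and compounds at 15 concentrations for 22hr at 37C; viability read by CellTiter-Fluor fluorescence.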

In test [10] the target is Progesterone receptor (Homo sapiens) (UniProt P06401). The test is described as follows: qHTS assay to identify small molecule agonists of the progesterone receptor (PR) signaling pathway (AID 1346784; calls by dose curve; further: nearly all actives have a fitted effect of over 30% in size). Summed up: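 Beta-lactamase reporter read-out: after 16 hr compound treatment at 37C and a further 2 hr at room temperature with LiveBLAzer B/G FRET substrate, fluorescence was measured in PR-UAS-bla HEK 293T cells grown in 2% charcoal-stripped serum.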
Sequence of Progesterone receptor (Homo sapiens) (P06401 whole entry, looked up): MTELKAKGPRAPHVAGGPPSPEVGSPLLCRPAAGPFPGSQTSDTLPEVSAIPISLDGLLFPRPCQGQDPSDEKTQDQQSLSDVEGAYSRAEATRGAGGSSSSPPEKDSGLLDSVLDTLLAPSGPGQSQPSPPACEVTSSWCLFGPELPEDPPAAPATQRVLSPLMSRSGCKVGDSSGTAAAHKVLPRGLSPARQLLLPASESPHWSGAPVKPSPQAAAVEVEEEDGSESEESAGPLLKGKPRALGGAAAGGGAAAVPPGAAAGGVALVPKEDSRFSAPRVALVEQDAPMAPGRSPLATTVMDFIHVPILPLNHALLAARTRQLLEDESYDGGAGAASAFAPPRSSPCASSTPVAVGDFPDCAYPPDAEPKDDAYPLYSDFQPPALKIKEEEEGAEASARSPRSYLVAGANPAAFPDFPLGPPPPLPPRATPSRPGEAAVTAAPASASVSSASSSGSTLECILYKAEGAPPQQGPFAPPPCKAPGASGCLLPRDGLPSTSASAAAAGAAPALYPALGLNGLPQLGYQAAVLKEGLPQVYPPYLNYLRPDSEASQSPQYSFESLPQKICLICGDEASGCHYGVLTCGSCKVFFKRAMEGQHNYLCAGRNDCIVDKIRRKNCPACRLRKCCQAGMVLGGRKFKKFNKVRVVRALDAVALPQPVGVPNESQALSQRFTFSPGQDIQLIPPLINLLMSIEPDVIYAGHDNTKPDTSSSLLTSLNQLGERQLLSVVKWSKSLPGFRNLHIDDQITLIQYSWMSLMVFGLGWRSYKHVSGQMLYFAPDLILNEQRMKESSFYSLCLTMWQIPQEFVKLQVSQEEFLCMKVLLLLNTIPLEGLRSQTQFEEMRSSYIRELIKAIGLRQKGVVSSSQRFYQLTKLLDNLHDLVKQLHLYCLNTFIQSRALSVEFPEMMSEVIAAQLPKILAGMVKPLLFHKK

The target is the same in test [11]. Briefly: qHTS assay to identify small molecule antagonists of the progesterone receptor (PR) signaling pathway (AID 1346795; active means well fitted inhibition curve with a large enough effect in the signal ratio in the repeat runs, not every such curve was filed as active; the % refers to the signal ratio). Summed up: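 Read-out is fluorescence from the LiveBLAzer B/G FRET substrate, cleaved by a UAS-controlled beta-lactamase in PR-UAS-bla HEK293T cells after 16 hr exposure to compound plus 1 nM promegestone (final), followed by 2 hr at room temperature.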

Test [12] is described as follows: qHTS assay to identify small molecule antagonists of the progesterone receptor (PR) signaling pathway - cell viability counter screen (AID 1346798).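 Further: HEK293T PR-UAS-bla cells stimulated with the agonist R5020; series mostly up to about 92 µM; nearly all actives have a fitted effect of over 50% in size.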 Summed up:
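HEK293T PR-UAS-bla, 2% charcoal-stripped FBS; 4 hr pre-plate; cpd + R5020, 16 h 37C; LiveBLAzer read first; then CellTiter-Glo 30 min RT, luminescence.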

Test [13] in a line: qHTS assay to identify small molecule agonists of the progesterone receptor (PR) signaling pathway - cell viability counter screen (AID 1346799; calls by dose curve; further: nearly all actives have a fitted effect of over 45% in size). The gist of the method:
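Luminescence from CellTiter-Glo, added after the beta-lactamase FRET read in the same wells, gave cytotoxicity in PR-UAS-bla HEK293T cells treated with compounds for 16 hr at 37C.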

Test [14] in a line: qHTS assay to identify small molecule antagonists of the TGF-beta/Smad signaling pathway - cell viability counter screen (AID 1346824). Further: nearly all actives have a fitted effect of over 50% in size. Summed up: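 Cytotoxicity counter-screen run in the same wells as the beta-lactamase Smad reporter read: CellTiter-Glo luminescence after 30 min at room temperature. HEK 293T SBE-bla cells had 5 hr compound exposure at 37 C with TGF-beta1 (0.25 ng/mL stock).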

Test [15] is described as follows: qHTS assay to identify small molecule agonists of the TGF-beta/Smad signaling pathway - cell viability counter screen (AID 1346829). Further: top concentration of the series differs between compounds; nearly all actives have a fitted effect of over 45% in size. Summed up:
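Here the cytotoxicity of library compounds is measured in SBE-bla HEK 293T cells treated for 5 hr, using CellTiter-Glo added to wells already read for the beta-lactamase reporter.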

The nature of test [16]: qHTS assay to identify small molecule agonists of the TGF-beta/Smad signaling pathway (AID 1346859; active means well fitted activation curve with a large enough effect in the signal ratio in the repeat runs, not every such curve was filed as active; the % refers to the signal ratio; further: series mostly up to about 77 µM). The gist of the method: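 SBE-bla HEK 293T, 4,000 cells/well, plated o/n; cpd in DMSO, 5 hr, 37 C/5% CO2; B/G FRET substrate 2 hr RT; ex 405, em 460/530 nm.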
The target in test [17] is Thyrotropin-releasing hormone receptor (Homo sapiens) (UniProt P34981). The test is described as follows: qHTS assay to identify small molecule antagonists of the thyrotropin-releasing hormone receptor (TRHR) signaling pathway (AID 1346877; active means well fitted inhibition curve with a large enough effect in the repeat runs, not every such curve was filed as active; further: series mostly up to about 51 µM). Summed up:
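TRHR-expressing HEK293 cells were seeded, cultured 18 h at 37 °C, then loaded with calcium dye for 2 h. Compounds were pre-incubated 5 min at room temperature before 1 nM TRH (final) was added, and kinetic fluorescence was recorded for 3 min.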

Test [18] deals with Estrogen receptor (Homo sapiens) (UniProt P03372). Briefly: qHTS assay to identify small molecule agonists of the estrogen receptor alpha (ER-alpha) signaling pathway in the presence of an antagonist (AID 1259383; calls by dose curve; further: top concentration of the series differs between compounds; nearly all actives have a fitted effect of over 15% in size). Summed up:
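VM7Luc4E2 cells (endogenous full-length ER-alpha, 4×ERE-luciferase) were precultured 5 days in phenol red-free medium with 10% charcoal-stripped FBS, given 10.0nM ICI-182,780 (final), then treated with compounds at 15 concentrations for 22hr at 37C; luminescence read with ONE-Glo.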

Where “and” joins values, the source holds several entries; their conditions need not be identical. Identical values can stand only once. Inconclusive results are not listed. Calls of active or inactive are those of the source. Unless noted, the call rests on the fitted dose curve; in most records, active means well fitted curve in the direction sought with a large enough effect in the repeat runs; inconclusive means weak or mixed curves; inactive means no such curve, though single readings can be large; an effect the other way counts as inactive or inconclusive.

Sequence of Estrogen receptor beta (Homo sapiens) (Q92731 whole entry, looked up): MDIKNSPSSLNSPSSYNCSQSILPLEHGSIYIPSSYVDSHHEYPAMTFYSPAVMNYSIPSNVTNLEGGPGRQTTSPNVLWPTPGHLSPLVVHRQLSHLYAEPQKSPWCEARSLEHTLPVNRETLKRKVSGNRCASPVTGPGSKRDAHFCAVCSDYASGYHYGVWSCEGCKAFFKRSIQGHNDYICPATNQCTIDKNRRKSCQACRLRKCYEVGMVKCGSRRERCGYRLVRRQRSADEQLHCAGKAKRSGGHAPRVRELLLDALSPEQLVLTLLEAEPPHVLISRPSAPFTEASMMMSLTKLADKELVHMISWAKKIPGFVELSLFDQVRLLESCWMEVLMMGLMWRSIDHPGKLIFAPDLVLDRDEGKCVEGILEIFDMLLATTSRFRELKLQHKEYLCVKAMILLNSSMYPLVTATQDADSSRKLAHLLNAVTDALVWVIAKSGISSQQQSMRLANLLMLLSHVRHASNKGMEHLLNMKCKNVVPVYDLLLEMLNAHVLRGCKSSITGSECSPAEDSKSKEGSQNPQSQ
Sequence of Thyrotropin-releasing hormone receptor (Homo sapiens) (P34981 whole entry, looked up): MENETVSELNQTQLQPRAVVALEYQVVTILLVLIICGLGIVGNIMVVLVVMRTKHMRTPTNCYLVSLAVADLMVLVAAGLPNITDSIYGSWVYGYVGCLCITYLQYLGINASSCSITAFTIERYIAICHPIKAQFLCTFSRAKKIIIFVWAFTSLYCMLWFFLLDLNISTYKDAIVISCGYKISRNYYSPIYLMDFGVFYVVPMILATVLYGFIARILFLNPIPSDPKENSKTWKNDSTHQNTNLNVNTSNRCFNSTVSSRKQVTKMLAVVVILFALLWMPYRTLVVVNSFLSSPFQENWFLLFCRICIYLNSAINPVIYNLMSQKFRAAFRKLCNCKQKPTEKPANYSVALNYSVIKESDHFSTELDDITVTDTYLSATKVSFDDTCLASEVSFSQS
Sequence of Thyrotropin receptor (Homo sapiens) (P16473 whole entry, looked up): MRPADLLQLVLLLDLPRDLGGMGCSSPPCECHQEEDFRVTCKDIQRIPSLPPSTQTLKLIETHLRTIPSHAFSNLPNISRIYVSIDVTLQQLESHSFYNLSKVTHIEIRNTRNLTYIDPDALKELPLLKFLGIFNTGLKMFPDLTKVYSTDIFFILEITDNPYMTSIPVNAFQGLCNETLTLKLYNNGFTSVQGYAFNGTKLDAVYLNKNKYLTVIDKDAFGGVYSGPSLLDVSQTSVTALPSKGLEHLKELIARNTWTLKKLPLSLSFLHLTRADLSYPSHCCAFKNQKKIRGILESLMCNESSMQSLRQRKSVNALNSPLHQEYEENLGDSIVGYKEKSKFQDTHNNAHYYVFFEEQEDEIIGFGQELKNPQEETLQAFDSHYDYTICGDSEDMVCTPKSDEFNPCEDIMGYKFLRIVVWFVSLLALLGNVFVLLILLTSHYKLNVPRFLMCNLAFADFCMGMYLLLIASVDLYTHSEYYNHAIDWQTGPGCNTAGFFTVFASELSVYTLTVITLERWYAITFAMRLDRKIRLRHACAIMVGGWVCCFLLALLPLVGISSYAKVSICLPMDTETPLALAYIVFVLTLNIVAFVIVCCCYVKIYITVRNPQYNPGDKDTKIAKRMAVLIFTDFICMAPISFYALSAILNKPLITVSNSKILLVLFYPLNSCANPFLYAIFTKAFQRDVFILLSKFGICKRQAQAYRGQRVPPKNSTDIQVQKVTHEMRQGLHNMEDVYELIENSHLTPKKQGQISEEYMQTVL
Sequence of Estrogen receptor (Homo sapiens) (P03372 whole entry, looked up): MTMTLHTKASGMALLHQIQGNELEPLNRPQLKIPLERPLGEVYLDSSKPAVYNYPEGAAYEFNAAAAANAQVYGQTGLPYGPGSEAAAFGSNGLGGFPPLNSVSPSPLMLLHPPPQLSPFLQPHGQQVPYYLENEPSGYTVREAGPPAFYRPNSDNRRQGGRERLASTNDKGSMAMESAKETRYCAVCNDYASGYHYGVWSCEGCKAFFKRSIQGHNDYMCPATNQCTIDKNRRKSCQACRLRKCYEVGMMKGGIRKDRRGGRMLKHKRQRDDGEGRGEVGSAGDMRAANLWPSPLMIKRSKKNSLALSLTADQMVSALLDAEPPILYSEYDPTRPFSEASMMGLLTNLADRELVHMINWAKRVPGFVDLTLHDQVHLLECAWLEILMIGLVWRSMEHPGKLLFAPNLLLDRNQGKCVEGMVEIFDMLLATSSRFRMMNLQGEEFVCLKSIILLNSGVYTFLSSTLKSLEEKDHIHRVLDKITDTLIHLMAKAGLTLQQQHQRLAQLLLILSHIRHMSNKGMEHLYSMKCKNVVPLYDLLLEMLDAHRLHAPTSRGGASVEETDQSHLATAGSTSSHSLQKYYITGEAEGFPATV

Consider `CS(=O)(=O)Nc1ccc([N+](=O)[O-])cc1Oc1ccccc1`, for which the call in test [1], in [7], in test [8], in test [16] and in [17] was inactive. The Potency result in [2], in [3], in test [5], in test [6], in test [10] and in test [11] was “inactive” in each case. In addition, the Potency result in test [12], in test [13], in test [14] and in test [15] was “inactive” each time. For the same molecule, the Potency is 26.6 µM (active) in [4]; 48.6 µM (active) and 26.6 µM (active) in test [9].
Regarding `O=S(=O)(O)c1cc(S(=O)(=O)O)c2c(N=Nc3ccccc3)c(O)ccc2c1`, the outcome in test [1], in test [7], in test [8], in test [16] and in test [17] was inactive. In addition, the Potency result in test [2], in test [3], in test [5], in test [6], in test [18] and in test [10] was “inactive” in each case. The Potency entry in [11], in test [12], in test [13], in test [14] and in test [15] was “inactive” in each case. In addition, the Potency was 30.8 µM (active) and 54.5 µM (active) in [4]; 61.4 µM (active) and 27.3 µM (active) in test [9].
`C=C1C2CCC(C2)C1(C)C` (stereo not drawn): the call in test [1], in [7], in test [8], in test [16] and in test [17] was inactive. The Potency result in test [2], in test [3], in test [4], in test [5], in [6] and in test [18] was “inactive” in each case. The Potency entry in [9], in [10], in test [11], in test [12], in test [13] and in test [14] was “inactive” in each case. Also, the Potency result in [15] is “inactive”.
With `Cc1cc(Cc2ccc(N)c(C)c2)ccc1N`, the molecule was classed as inactive in test [1], in [16] and in [17]. The Potency entry in test [2], in [3], in [4], in [6], in test [9] and in test [10] was “inactive” each time. Moreover, the Potency entry in test [12], in test [13] and in [15] was “inactive” in each case.
With `CN(C)c1cccc(O)c1`, the result in test [1], in test [7], in test [8], in test [16] and in [17] was inactive. In addition, the Potency entry in [2], in test [3], in test [4], in test [5], in test [6] and in test [9] was “inactive” throughout. The Potency result in test [10], in test [11], in test [12], in test [13] and in [15] was “inactive” in each case.
As for `Cc1cc(NS(=O)(=O)c2ccc(N)cc2)no1`, the result in [1], in [7] and in test [16] was inactive. The Potency result in test [2], in test [3], in test [5], in [6], in test [9] and in test [10] was “inactive” throughout. Further, the Potency entry in test [11], in test [12], in test [14] and in test [15] was “inactive” throughout.
`CCOC(=O)/C=C\C(=O)OCC`: the outcome in test [1], in test [7], in [8], in test [16] and in test [17] was inactive. For the same molecule, the Potency result in test [2], in test [4], in test [5], in test [6], in [18] and in test [9] was “inactive” throughout. Moreover, the Potency entry in test [10], in test [11], in test [12], in [13] and in [15] was “inactive” throughout.
Turning to `CS(=O)(=O)c1ccc([C@@H](O)[C@@H](CO)NC(=O)C(Cl)Cl)cc1`, the call in [1] and in [16] was inactive. Moreover, the Potency entry in [2], in [4], in test [5], in [6], in test [18] and in test [9] was “inactive” in each case. Further, the Potency entry in test [10], in test [11], in test [12], in test [13] and in [15] was “inactive” in each case.

The values are drawn from PubChem BioAssay (Tox21).
